Data taken from PubChem BioAssay AID1508600 (Functional Genomics Laboratory (NCATS/FGL), 2020).
The campaign covered roughly 53,000 sequences. About 3,700 (7%) were called active.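 How the source made its calls: active means gene knockdowns whose robust z-score for IL-1 alpha signal is at least 2 or at most -2, so actives lie on both sides; inactive means the rest.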 Shown is part of a subset that was picked to be rich in actives.

assay: Components of the Cytosolic LPS Sensing Pathway: Gene Identification via Genome-wide siRNA Screen; details: RAW264.7 macrophages, IL-1a HTRF, actives lie on both sides, screened at 100 nM (by protocol), cells primed 5 h with Pam3CSK4 first;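 further: robust z of the log signal after scaling to non-targeting control siRNA wells of the plate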
Procedure, shortened: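 Three distinct siRNAs per gene were tested singly at 100 nM in RAW264.7 macrophages. Following Pam3CSK4 priming and 24 hour LipidA transfection, IL-1a secretion was read by HTRF.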

| Sequence | z-score |
| --- | --- |
| GGUUCUUUGGCUCUGUAUGTT against Atp5c1 | -0.64 (inactive) |
| CCUCCUGACCUUAAUCUUGTT against P2rx1 | 0.507 (inactive) |
| CCAAUUGGAAGAAUCCAGGTT against Gsdmc3 | -0.542 (inactive) |
| GGAGAUUGUUGACCUGGUCTT against Tuba3b | 2.03 (active) |
| GGUAUAUGGACUGGUGGAUTT against Hrh2 | 0.41 (inactive) |
| GGGCAUUGGGAUCCUCAAUTT against Olfr139 | -0.734 (inactive) |
| GGGAUUGGCUACGACUUCATT against Cbs | 2.06 (active) |
| GGAGGAAGCUGAACUCUGGTT against Ehmt2 | -0.655 (inactive) |
| GGAGCAGAGAAACUUCUCGTT against Gigyf1 | -2.09 (active) |
| GGAGUAUAACUAUGGCUUCTT against Mvb12a | 0.689 (inactive) |
| CCCUUGCCUCAAAGAUCUUTT against Tex48 | 0.633 (inactive) |
| GGCAUCGAGAUUUAAUUGATT against Usp27x | -0.179 (inactive) |
| CGGAUAUUUACGAACUUACTT against Pitpnb | 1.24 (inactive) |
| GGAGAUUGUUAUGCAAAAATT against Dnah5 | 0.178 (inactive) |
| GCCCAUCACUUAUAGUGGGTT against Usf2 | -0.799 (inactive) |
| CCGAAGCUUUAUCUUCUAUTT against Pkd2 | -0.719 (inactive) |
| GGACUUCUUAAUGUUUUACTT against Phf11a | 0.398 (inactive) |
| CCUGUCUUUAGUGGACUUUTT against Olfr1453 | 0.22 (inactive) |
| GGAGGAAGACAUUGUGUGUTT against Tnfrsf11b | -0.309 (inactive) |
| GGGCAAGUUUUUUUUUCUUTT against Sf3a2 | 0.586 (inactive) |
| GGAGAAAGACAUCAGAAAGTT against Rdh16f2 | 0.942 (inactive) |
| GGCAACAGUAUUUAUGAAUTT against Sim2 | -0.45 (inactive) |
| GCCUAGUUCUUUAUGCUAUTT against Golga4 | 4.37 (active) |
| GGGACAAUUCUGGAUUAAATT against 9330155M09Rik | -0.639 (inactive) |
| GGUGUUCAAAAAGUUUAACTT against Zswim1 | 1.02 (inactive) |
| GGAAAGUGCCAUGAAGACCTT against Dbi | -1.42 (inactive) |
| CCACCAGAAUCCUAACACATT against Nucb2 | 2.55 (active) |
| GCACCAUGAAUGGAGAUGATT against Prl2c5 | -2.56 (active) |
| GGACCAUUCUUGCGUUCGUTT against Cacng7 | 1.66 (inactive) |
| GCAAAAGUAGAAGAACAACTT against Ccnt1 | -0.172 (inactive) |
